# Measured values taken from PubChem BioAssay (NCI).
# About 83,000 compounds went through this panel and 20% of them were active in at least one assay; those are over-represented in the sample as a whole.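 Compound tested at a single concentration for 48 hours in 96-well plates; a percent growth value below 10 was scored as active.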 A number with no mark means an inactive call. The source made the active and inactive calls.
# Assays:
# Test in all cases: NCI-60 one-dose screen, 48 h (100 = growth as untreated, 0 = no growth, -100 = all killed)
# Settings in all cases: 10 µM unless noted
# BT-549 breast = tested on: BT-549 breast
# MDA-MB-435 melanoma = tested on: MDA-MB-435 melanoma
# SW-620 colon = tested on: SW-620 colon
# MCF7 breast = tested on: MCF7 breast
# HCT-116 colon = tested on: HCT-116 colon
# HCC-2998 colon = tested on: HCC-2998 colon
# KM12 colon = tested on: KM12 colon
SMILES,growth (BT-549 breast),growth (MDA-MB-435 melanoma),growth (SW-620 colon),growth (MCF7 breast),growth (HCT-116 colon),growth (HCC-2998 colon),growth (KM12 colon)
O=C1[C@@H](OS(=O)(=O)CC(F)(F)F)[C@H](c2ccc(F)cn2)N1c1cc2c3ccccc3ccc2c2ccccc12,66.2%,30.5%,47.6%,64%,79.3%,105%,87%
O=S(=O)(O)c1ccc(N=NSc2ccc3ccccc3c2)cc1,94%,99.9%,96.5%,98.9%,85.8%,97.2%,98.6%
CCc1ccc(OCc2ccccc2C(=O)Nc2ccc3nc(C)cc(N)c3c2)cc1,-91.9% (active),-91.2% (active),-64.3% (active),-70.2% (active),-99.3% (active),-76.8% (active),-78.9% (active)
COc1ccc(Nc2nc(SCC(C)C)nc(-c3ccc(F)cc3)c2C#N)cc1,75.5%,9.54% (active),47.9%,29.1%,35.7%,92.8%,44.4%
O=CN1N=C(c2ccc3c(c2)OCO3)CC1c1cccc(Nc2ccnc3cc(C(F)(F)F)ccc23)c1 (stereo unspecified),75%,40.6%,95.1%,68.2%,74.5%,93.6%,66.6%
C#C[C@@]1(O)[C@@H](CO)O[C@@H](n2cc(Br)c3c(N)ncnc32)[C@@H]1O,-45.5% (active),14.6%,-0.395% (active),-18.4% (active),3.16% (active),-22% (active),8.07% (active)
COc1ccc2c(c1)OC13Oc4cc(OC)ccc4C=C1CCCCC3=C2,92%,105%,90.7%,75.2%,73.4%,97.7%,94.8%
Nc1ccc(C2=NN(C(=O)c3cc(-c4ccc(Cl)cc4)nc4ccccc34)C(c3ccccc3)C2)cc1 (stereo unspecified),35.1%,-24.3% (active),22.5%,12.7%,24.7%,59.6%,24.5%
CC(=O)Nc1nc2c(c(N)c1C#N)C(c1cccc(Cl)c1)C1=C(CCCC1=O)N2c1sc2c(c1C#N)CCCC2 (stereo unspecified),45.9%,65.5%,80.3%,20.7%,33.3%,45.7%,49.1%
Cc1cccc(C)c1NC(=O)CN(CC(C)C)CC(O)COc1ccccc1 (stereo unspecified),82.4%,102%,93.6%,83.3%,86.8%,95.8%,100%
CCCn1cc(/C=N\N=C2\C(=O)Nc3ccc(C)cc32)c2ccccc21,63.5%,-26.6% (active),36.7%,8.92% (active),39.9%,47%,59.9%
COc1ccc(-c2nc(C#N)c(NCC(c3ccco3)N3CCCC3)o2)cc1 (stereo unspecified),66.7%,-23.5% (active),27.3%,19.6%,27%,67%,33.8%
CCOC(=O)C1CCN(S(=O)(=O)/N=C2/NC(=O)NC2=C(Cl)Cl)CC1,-9.2% (active),-7.61% (active),-63.9% (active),16.4%,9.4% (active),-10.1% (active),12.8%
NS(=O)(=O)c1ccc(N2Cc3cc(Cl)ccc3OC3=C2C(=O)N(CC2CCCCC2)C3=O)cc1,-76.4% (active),-73.9% (active),-77.5% (active),-71.5% (active),-85.6% (active),-72.9% (active),4.52% (active)
CC(=O)c1cnc(-c2ccccc2)nc1CBr,70.3%,86.4%,39.6%,52.2%,28.4%,99.8%,95.2%
C=C1C(=O)O[C@H]2[C@H]1CC/C(COC(=O)c1c[nH]c3ccccc13)=C\CC[C@@]1(C)O[C@@H]21,-37.2% (active),-82.9% (active),-61.4% (active),-52.7% (active),-86.1% (active),-80.9% (active),-47.4% (active)
CCOC(=O)c1cnn(-c2nc(-c3ccc(F)cc3)c(C#N)c(N3CCOCC3)n2)c1N,95.6%,99.1%,104%,89.9%,99.5%,111%,105%
O=C(Nc1ccc2ncnc(Nc3ccc(F)c(Cl)c3)c2c1)c1ccccc1,74.2%,80.4%,88%,47.2%,47.2%,98.7%,79.6%
N#Cc1ccc(N2Cc3cc(Cl)ccc3OC3=C2C(=O)N(Cc2ccccc2)C3=O)cc1,-50.5% (active),-42.5% (active),-75.8% (active),-1.6% (active),-82.7% (active),40.4%,61.4%
C#C[C@@]1(O)[C@@H](CO)O[C@@H](n2cc(Cl)c3c(N)ncnc32)[C@@H]1O,-32.9% (active),-12.3% (active),2.67% (active),-40.6% (active),4.58% (active),-33.8% (active),1.42% (active)
CCCCn1c(=O)c(/C=C/C(=O)/C=C/c2ccc(OC)cc2)cc2cc(Cl)ccc21,89.4%,95.6%,18.3%,34.4%,-67.1% (active),90.7%,25.9%
COc1ccccc1C(=O)/C=C/c1cc2cccc(OC)c2[nH]c1=O,-3.55% (active),6.42% (active),-6.28% (active),13.4%,-15% (active),-84.7% (active),-49.1% (active)
CCCCC1=c2c([nH]c3ccc(OC)cc23)=NC2C=CC=NC12 (stereo unspecified),98.9%,93.4%,98.5%,13.5%,74.8%,97.1%,38.9%
CCCCCCCCCCCCCC1=NCC[N+]1(CCO)Cc1ccccc1 (stereo unspecified),-50.7% (active),-91.8% (active),-78.2% (active),-84.8% (active),-90.8% (active),-75.3% (active),-85.1% (active)

SMILES,growth (BT-549 breast),growth (MDA-MB-435 melanoma),growth (SW-620 colon),growth (MCF7 breast),growth (HCT-116 colon),growth (HCC-2998 colon),growth (KM12 colon)
CC(C)(C)c1nc2c(s1)c1nc(N)ncc1c1ccc(NS(=O)(=O)c3c(F)cccc3F)c(F)c12,77.4%,38.6%,110%,89.8%,49.3%,82%,35.5%
CS(=O)(=O)O[C@@H]1C(=O)N(c2cc3c4ccccc4ccc3c3ccccc23)[C@H]1c1ccc(F)cn1,44.6%,-26% (active),22.5%,21.6%,14.3%,60.1%,23%
Cc1cnc(-c2ccc(-c3ccc(NC(=O)Nc4c(F)cc(F)cc4F)cc3F)c3c2C(=O)NC3)[nH]1,55.8%,14.2%,10.1%,22.1%,14.2%,60.5%,11.7%
C=C(C)[C@@H]1CC[C@]2(C(=O)O)CC[C@]3(C)[C@H](CC[C@@H]4[C@@]5(C)C[C@@H](CC#Cc6ccccc6)C(=O)C(C)(C)[C@@H]5CC[C@]43C)[C@@H]12,40.7%,66.8%,27.3%,15.5%,9.07% (active),29%,27.9%
S=C(Nc1ccccc1)c1ccccn1,90.5%,103%,89.6%,77.5%,92.5%,98.7%,99.8%
COc1ccc2nc(-c3ccc(Cl)cc3)cc(C(=O)N3N=C(c4ccc(N)cc4)CC3c3ccccc3)c2c1 (stereo unspecified),44%,4.25% (active),36%,11.9%,34.8%,70.3%,18.7%
O=C(Nc1nc(-c2ccccc2)cs1)c1cc(-c2ccc(Br)cc2)nc2ccccc12,60.3%,77.2%,51.6%,37.6%,27.5%,87.7%,67%
CNCc1cccc2c1OCCOCCOCCN(CCN1CCOCC1)S(=O)(=O)c1ccc(cc1)-c1cnc(N)c(n1)C(=O)N2,22.3%,47.3%,43.4%,37.8%,35.9%,48.2%,37.5%
CCCCCCC/C=C/[C@H]1O[C@]23C(=O)C[C@@]4(C[C@@H](OC5OC(CO)C(O)C(O)C5O)C[C@@H]4[C@H]2C=C1C)OC3=O (stereo partly specified),-0.665% (active),3.95% (active),9.92% (active),14.4%,1.7% (active),31.3%,28.6%
CC1(c2ccccc2Cl)NC(=O)NC1=O (stereo unspecified),99%,105%,102%,96.9%,107%,92.3%,109%
C=CCn1c(SCC(=O)Nc2ccc(C(=O)/C=C/c3cc(OC)c(OC)c(OC)c3)cc2)nnc1-c1ccc(Cl)cc1,10.4%,5.58% (active),11.8%,-3.5% (active),-62.2% (active),-8.4% (active),9.43% (active)
CCCNc1nc(C)[nH]c(=O)c1S,113%,105%,121%,111%,108%,112%,107%
O=C(Nc1ccc2ncnc(Nc3cccc(C(F)(F)F)c3)c2c1)c1cccs1,71.8%,63.3%,27.7%,32.2%,38.3%,62.8%,49.6%
COc1cc(C2=NN(C=O)C(c3cccc(Nc4ccnc5cc(C(F)(F)F)ccc45)c3)C2)cc(OC)c1OC (stereo unspecified),56.1%,43.5%,64.6%,38.4%,58.4%,70.1%,59.7%
COc1ccc(/C=C/C(=O)c2ccc(NC(=O)CSc3nnc(-c4ccc(OC)c(OC)c4)n3-c3ccccc3)cc2)cc1,55.2%,45.3%,10.2%,-8.34% (active),-85.8% (active),94.9%,61.3%
COc1cc(F)c(-c2nc3c(C)cccc3n2Cc2c(F)cccc2F)c(F)c1,98.5%,94.8%,91.6%,78.5%,74.6%,82.1%,90.1%
N#Cc1c(-c2ccc(F)cc2)nc(N=Nc2c(O)[nH]c3ccc(Cl)cc23)nc1N1CCOCC1,71.4%,67%,68.9%,39.9%,21.4%,96.7%,48.5%
CC(=O)c1cc2c(N)c(C(=O)Nc3ccccn3)sc2nc1C,98.6%,5.72% (active),96.9%,73.2%,93.3%,84.6%,89.3%
CCCCOc1nc2ccc(C)cc2cc1/C=C/C(=O)/C=C/c1ccc2c(c1)OCO2,75.9%,35.8%,99.5%,37.8%,10.5%,106%,87.3%
Nc1ccccc1NC(=O)c1ccc(CSc2nc(N3CCOCC3)c3cccn3n2)cc1,15.3%,-21.2% (active),9.25% (active),10.3%,6.78% (active),17.6%,16.6%
COc1ccc(-c2[nH]c3ccc(OC)cc3c2C=C(C#N)C#N)cc1,55.1%,-62.5% (active),26.5%,17.1%,19%,50.3%,20.1%
COC1=CC2C=C(C3N(c4ccccc4)NC(=O)[C@@H]4CCCN34)C(=O)NC2C=C1 (stereo partly specified),97.4%,97%,105%,94.1%,93.8%,94.8%,100%
COc1ccc2nc(-c3ccc(Cl)cc3)cc(-c3nnc(SCC(=O)Nc4ccc(/C(C)=N\O)cc4)o3)c2c1,25.4%,16.4%,3.98% (active),7.93% (active),2.59% (active),82%,30.9%
CCOC(=O)c1c(C)nc2c(c1N)/C(=C/c1cccs1)C(=O)N2c1ccc(OC)cc1,45.9%,59.9%,67.6%,25%,20.9%,80.7%,70.2%
